# IL-1B inflam inh: inflammasome signaling inhibition, IL-1 beta readout | AID 743279 | 360,000 tested, 4.7% active | THP-1 LPS/ATP IL-1B secretion, AlphaLISA, 16 h; stronger effect = lower value | activity change, % at 57.5 µM; in the data active = activity change below about -50%; inconclusive = mostly about -30% to -49%
#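 THP-1 cells pretreated 1 hr with compounds (up to 57.5 uM final), then stimulated with LPS (250 ng/mL final) plus ATP (1.25 mM final); secreted IL-1B measured by AlphaLISA after 16 hr, decreased signal indicating inhibition.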
# RORgamma inh: blocks mouse ROR gamma transcriptional activity | Potency, µM (top dose mostly 53.6 µM), inactives show at the highest dose activity change, negative = inhibition, actives largely listed as inhibitors | Drosophila S2 Gal4-RORgamma UAS-luciferase reporter, 20 h | P51450 | 310,000 tested, 5.4% active; also: potency is read from the fitted curve at half-maximal effect; nearly all actives have a fitted effect of over 60% in size
# Target sequence (P51450 whole entry, looked up, the tested form may be a part): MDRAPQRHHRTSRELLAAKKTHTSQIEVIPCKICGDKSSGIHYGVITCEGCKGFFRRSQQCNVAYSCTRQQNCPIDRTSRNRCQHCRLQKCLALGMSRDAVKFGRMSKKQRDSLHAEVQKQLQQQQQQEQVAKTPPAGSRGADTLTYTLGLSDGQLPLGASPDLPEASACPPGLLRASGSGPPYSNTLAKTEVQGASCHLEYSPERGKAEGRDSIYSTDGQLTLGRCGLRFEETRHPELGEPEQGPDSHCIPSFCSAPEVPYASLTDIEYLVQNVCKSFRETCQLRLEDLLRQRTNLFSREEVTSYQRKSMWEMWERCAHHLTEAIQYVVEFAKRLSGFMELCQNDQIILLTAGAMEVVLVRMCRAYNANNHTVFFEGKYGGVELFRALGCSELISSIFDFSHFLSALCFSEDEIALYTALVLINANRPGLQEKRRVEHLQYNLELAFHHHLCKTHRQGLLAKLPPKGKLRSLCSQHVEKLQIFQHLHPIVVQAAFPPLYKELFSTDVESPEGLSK
#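 Luciferase reporter read in Schneider cells carrying Gal4-RORγ (mouse) and UAS-Photinus luciferase; cells given compound 1 h before 700 uM copper sulfate induction, then incubated 20 h at ambient temperature.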
# DT40 TDP1 CPT: growth inhibition of DT40 Tdp1-/-;hTDP1 cells with camptothecin (screen for TDP1 inhibitors). chicken DT40 Tdp1-/-;hTDP1 cells + 20 nM CPT, ATP luminescence, 48 h. Potency, µM (titrated, usually from 46.2 µM), inactives show at the highest dose activity change, negative = growth inhibition, hits mostly inhibitors. 420,000 tested, 12% active. AID 686979; also: potency is read from the fitted curve at half-maximal effect; nearly all actives have a fitted effect of over 55% in size
#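 Chicken DT40 Tdp1-/- cells stably complemented with human TDP1 were seeded at 400 cells/well in medium containing 20 nM camptothecin, exposed to pin-transferred compounds, and grown at 37 °C for at least 48 hr. Viability was read as ATP luminescence.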
# ELG1 DNA repair: ELG1-dependent DNA repair inhibition; HEK293T ELG1-luciferase reporter, luminescence, 16 h; DNA damage induced by 5-fluorouridine; Potency, µM (doses to about 46.1 µM), for the others: at the top dose activity change, negative = inhibition, usual class: inhibitors; 330,000 tested, 2.3% active; also: potency is read from the fitted curve at half-maximal effect; nearly all actives have a fitted effect of over 55% in size
#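 Luminescence from the luciferase reporter, measured 30 min after ONE-Glo reagent at room temperature, was the read-out. Beforehand, 2,000 cells per well were exposed for 16 hr at 37 °C to 5-fluorouridine together with compound or vehicle.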
# DT40 TDP1 no CPT: qHTS for Inhibitors of human tyrosyl-DNA phosphodiesterase 1 (TDP1): qHTS in cells in absence of CPT; DT40 Tdp1-/- hTDP1 cells, no CPT, ATP luminescence, 48 h; Potency, µM (titrated, usually from 46.2 µM), for the others: top-dose activity change, negative = growth inhibition, usual class: inhibitors; 420,000 tested, 15% active; AID 686978, 2013; also: potency is read from the fitted curve at half-maximal effect; nearly all actives have a fitted effect of over 55% in size
#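 Camptothecin absent (DMSO only). Human TDP1-complemented DT40 knockout cells, 400 cells/well, 37 °C for minimum 48 hr; ATP measured via CellTiter-Glo, 30 min dark incubation, luminescence.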
# VP16 counter: Gal4-VP16 reporter inhibition counter-screen | Drosophila S2 Gal4-VP16 UAS-luciferase, luminescence, 20 h | Potency, µM (highest dose often 53.6 µM), for inactives: top-dose activity, negative = inhibition, actives largely listed as inhibitors | 310,000 tested, 3.5% active;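 also: Gal4-VP16 expression switched on by copper sulfate through the metallothionein promoter; potency is read from the fitted curve at half-maximal effect; nearly all actives have a fitted effect of over 50% in size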
# * hit, by the source's call; ? = inconclusive; · = no result given; [ ] = another dose, or the depositor's remark. Hits are enriched below; roughly 21% of the tested compounds scored in any of these assays. Unless noted, calls follow the shape of the dose curve; as a rule, active = well fitted curve in the direction sought with a large enough effect; inconclusive = small, poorly fitted or top-dose-only effect, or another doubt; inactive = no such curve, though single readings can be large; an effect the other way counts as inactive or inconclusive. % is scaled to controls: 0 for no effect and ±100 for the full control effect.
SMILES,IL-1B inflam inh,RORgamma inh,DT40 TDP1 CPT,ELG1 DNA repair,DT40 TDP1 no CPT,VP16 counter
CCn1nc([N+](=O)[O-])c(C(C#N)c2nc3cc(C(F)(F)F)ccc3s2)c(Cl)c1=O (stereo not given),-97*,?,15µM*,-9%,23µM*,?
C/C(=N\NC(=O)CSCc1ccccc1Cl)c1cc(O)ccc1O,40,5µM*,6.5µM*,18µM*,5.2µM*,11µM*
CCN1CCN(c2cc(C)c3cc(NC(=S)N(C)Cc4ccccc4)ccc3n2)CC1,-20,-15%,?,13%,?,-1%
CCOC(=O)CN1C(=O)S/C(=C\c2ccc(-c3ccc(C(=O)O)c(Cl)c3)o2)C1=O,?,-24%,-5%,-8%,3%,9%
CCN(CC(=O)Nc1ccc(OC)cc1)C(=O)c1ccc(N2C(=O)CCC2=O)cc1,-14,·,6%,0%,3%,·
O=C(Oc1ccccc1)N1CCC2(CCCN(c3ccccc3)C2)CC1,·,27%,0%,·,-20%,1%
NC(=O)c1ccc[n+](CC(=O)OCCC23CC4CC(CC(C4)C2)C3)c1,-4,8%,-11%,3%,-25%,2%
C#CCN(C(=O)C1CCC(=O)N(CCc2cccc(F)c2)C1)C1CCCCC1 (stereo not given),2,·,18µM*,·,6.5µM*,·
NNc1nc(NCc2ccccc2)nc(N2CCOCC2)n1,-20,?,-7%,?,?,?
COc1ccccc1Cc1nc2ccccc2nc1SCC(=O)NCCc1ccccc1,·,·,-16%,·,-22%,·
CC(=O)N1C[C@H]2CON(C)[C@H]2C[C@H]1c1ccccc1Br,3,·,-1%,·,0%,·
CC(C)[C@H]1c2ccc(F)cc2CC[C@@]1(CCN(C)CCCc1nc2ccccc2[nH]1)OC(=O)C1CC1,·,?,5µM*,·,4.5µM*,?
O=C(O)CC1(CC(=O)Nc2cccc(C(=O)O)c2)CCCC1,-5,16%,6%,?,5%,-9%
Cc1oc(C(=O)Nc2ccc(O)cc2)cc1COc1ccccc1,-6,-38%,?,11%,16µM*,-12%
O=C(NN=C1CCCC1)c1ccc(O)cc1,-21,11µM*,-1%,11%,14%,?
Cc1ccccc1NS(=O)(=O)c1ccc(C(=O)N2CCN(c3ccccn3)CC2)cc1,-4,33%,?,?,15µM*,?
CN(C)S(=O)(=O)c1cccc(NC(=O)c2ccc3c(c2)OCCO3)c1,-3,·,15µM*,?,15µM*,·
O=c1ccn(C2OC(COP(=O)(O)OC3C(CO)OC(n4ccc(=O)[nH]c4=O)C3O)C(O)C2O)c(=O)[nH]1 (stereo not given),·,6%,·,·,·,0%
Cc1nc(Sc2nnnn2C)c2c3c(sc2n1)CCC3,-57*,-19%,2.1µM*,?,1.6µM*,-2%
O=S(=O)(Nc1cc(C(F)(F)F)ccc1N1CCOCC1)c1ccc2ccccc2c1,?,5%,16µM*,1%,?,3%
COc1ccc(C2=NS(=O)(=O)N(C)C(C(=O)Nc3ccc4c(c3)OCO4)=C2)cc1,-17,?,16µM*,27%,8.2µM*,-23%
c1cn(-c2ccnc(-c3ccc4c(c3)OCO4)n2)cn1,·,-11%,-8%,·,-29%,-12%
COC(=O)/C(=C\Nc1ccc(Cl)cc1Cl)NC(=O)c1ccc(OC)cc1,-7,8%,3.7µM*,-9%,4.1µM*,-18%
Cc1[nH]c2ccc(F)cc2c1CCNC(=O)c1cc2cc(Cl)ccc2oc1=O,·,·,2%,·,-24%,·
Cc1nc2ccccc2c(=O)n1CCN1CCOCC1,16,3%,-3%,1%,-14%,4%
SMILES,IL-1B inflam inh,RORgamma inh,DT40 TDP1 CPT,ELG1 DNA repair,DT40 TDP1 no CPT,VP16 counter
CN1[C@H](Cc2ccccc2)C=C[C@]1(C)C(=O)NCC1CC1,·,-8%,·,·,·,7%
Fc1ccc2[nH]c(-c3cccs3)cc2c1,·,·,-6%,·,-7%,·
COc1ccc(C(=O)CN2CC(C)SC2=Nc2ccc(Cl)cc2)cc1 (stereo not given),-5,-17%,?,7%,23µM*,-3%
O=[N+]([O-])c1ccc(N2CCN(C(=S)Nc3cccc(F)c3)CC2)cc1,-20,?,8.2µM*,?,9.2µM*,?
Cc1cccc(/C=N/NC(=O)c2ccc(F)cc2)n1,43,7.1µM*,?,?,?,?
COc1ccc(/C=N/NC(=O)c2cc(-c3ccccc3)nc3ccccc23)cc1O,40,-5%,10µM*,-5%,1.3µM*,18%
COc1cc(-c2nnc(SCC(=O)N(C)C3CCS(=O)(=O)C3)o2)cc(OC)c1OC (stereo not given),0,-4%,11%,-2%,-5%,4%
COc1ccc(NS(=O)(=O)c2ccc(C)c(NC(=O)NC3CCCCC3)c2)cc1,-74*,?,?,-18%,?,-21%
Cc1nc2sc3c(c2c(=N)n1N)CC(C)(C)OC3,4,-3%,-2%,-3%,0%,-9%
COc1ccc(C(=O)N(Cc2sccc2C)C2CCS(=O)(=O)C2)cc1Cl (stereo not given),·,·,?,·,18µM*,·

# Assay outcomes deposited in PubChem by National Center for Advancing Translational Sciences (NCATS).
